tim23-1 inh: growth inhibitors of tim23-1 mutant yeast, primary screen, luminescence, uHTS. inhibition, % at 20 µM. S. cerevisiae tim23-1 growth, BacTiter-Glo luminescence, 24 h. hit rate 1.3% among 330,000. AID 463212, 2010;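 active = growth inhibition of the mutant yeast at or above 50%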;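 note: temperature-sensitive mutant grown at 25 °C; plate controls were DMSO-treated mutant yeast for no effect and medium wells lacking yeast for full effect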
Mdm2 MdmX PPI: inhibitors of human Mdm2-MdmX association, primary screen, cell-based, luminescence, split luciferase, SaOS-2, uHTS | Protein Mdm4 (Homo sapiens) + E3 ubiquitin-protein ligase Mdm2 (Homo sapiens), … | SaOS-2 split-luciferase Mdm2/MdmX complementation | inhibition, % at 8 µM | hit rate 3% among 330,000;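 active = inhibition of at least 50% at 8 µM in the primary screen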
Target sequence (O15151 whole entry, looked up): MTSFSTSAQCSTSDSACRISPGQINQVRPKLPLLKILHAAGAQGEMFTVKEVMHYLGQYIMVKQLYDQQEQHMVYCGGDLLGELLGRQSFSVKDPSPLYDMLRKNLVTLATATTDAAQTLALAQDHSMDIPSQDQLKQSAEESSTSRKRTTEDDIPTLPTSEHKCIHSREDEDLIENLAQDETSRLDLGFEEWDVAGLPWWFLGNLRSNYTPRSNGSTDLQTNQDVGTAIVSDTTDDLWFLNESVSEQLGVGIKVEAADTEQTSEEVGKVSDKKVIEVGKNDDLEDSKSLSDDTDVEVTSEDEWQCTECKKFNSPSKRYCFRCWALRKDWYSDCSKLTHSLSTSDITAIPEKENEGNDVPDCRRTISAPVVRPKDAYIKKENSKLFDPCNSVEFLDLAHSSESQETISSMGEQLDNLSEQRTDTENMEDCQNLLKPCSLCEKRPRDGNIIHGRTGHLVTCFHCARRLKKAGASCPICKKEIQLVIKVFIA
Target sequence (Q00987 whole entry, looked up): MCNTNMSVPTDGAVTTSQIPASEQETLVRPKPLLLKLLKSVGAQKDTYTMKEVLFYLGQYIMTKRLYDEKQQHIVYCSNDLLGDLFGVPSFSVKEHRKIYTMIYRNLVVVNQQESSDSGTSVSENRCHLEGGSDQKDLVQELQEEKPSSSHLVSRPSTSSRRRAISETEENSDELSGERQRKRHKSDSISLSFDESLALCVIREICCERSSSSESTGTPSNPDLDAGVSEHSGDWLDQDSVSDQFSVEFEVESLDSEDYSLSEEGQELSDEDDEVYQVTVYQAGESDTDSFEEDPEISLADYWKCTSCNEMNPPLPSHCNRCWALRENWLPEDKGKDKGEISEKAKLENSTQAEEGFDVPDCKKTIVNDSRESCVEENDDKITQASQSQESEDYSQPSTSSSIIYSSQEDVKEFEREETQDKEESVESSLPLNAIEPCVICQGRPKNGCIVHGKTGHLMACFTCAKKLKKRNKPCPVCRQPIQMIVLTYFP
tim10-1 inh: growth inhibitors of tim10-1 mutant yeast, primary screen, luminescence, uHTS; S. cerevisiae tim10-1 ts strain growth, BacTiter-Glo, 24 h; inhibition, % at 20 µM; hit rate 2.2% among 330,000;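 active = inhibition of at least 40%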;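 note: mutant grown at 25 °C; 0% = DMSO wells with yeast and 100% = wells holding no yeast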
MPTP inh: mitochondrial permeability transition pore inhibitors, primary screen, biochemical, isolated mouse mitochondria, absorbance. Ca2+ swelling absorbance, 30 min. inhibition, % at 10 µM. hit rate 1.4% among 360,000. AID 602449, 2012;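 active = inhibition of 50% or more, scaled per plate between neutral and stimulator controls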;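 note: 0% = DMSO wells given calcium and 100% = 1 mM EGTA wells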
TIM10 inh: growth inhibitors of isogenic TIM10 control yeast, primary screen, counter-screen for tim10-1 yeast inhibitor project, luminescence, uHTS | S. cerevisiae TIM10 strain growth, BacTiter-Glo luminescence, 24 h | hit rate 1.4% among 330,000 | AID 463195, 2010 | inhibition, % at 10 µM;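 active = inhibition of 40% or more at the single tested concentration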;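 note: wild-type TIM10 isogenic control strain grown at permissive 25 °C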
Mdm2 MdmX conf: Mdm2-MdmX complex disruptors, retested hits, confirmation, luminescence, single concentration; shares compounds with Mdm2 MdmX PPI; Mdm2-MdmX binding, luminescent assay; inhibition, % at 8 µM; hit rate 55% among 10,000; in the data active = inhibition above about 40%
FLuc counter: full-length luciferase signal inhibition, confirmation, counter-screen for Mdm2/MdmX interaction inhibitor project, cell-based, single concentration, SaOS-2. shares compounds with Mdm2 MdmX PPI. hit rate 77% among 6,200. AID 504607, 2011. inhibition, % at 8 µM. SaOS-2 full-length luciferase counterscreen, luminescence;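 active = mean inhibition at 8 µM reaching about 37%, which flags the compound as non-specific, limit read from the data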;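 note: p53-null SaOS-2 cells with luciferase driven by a doxycycline-inducible promoter; compound on cells about two nights before reading with doxycycline added after day one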
An asterisk follows results filed as active; . = not tested or not shown. Hits are enriched below; roughly 6.3% of the tested compounds scored in any of these assays.

SMILES	tim23-1 inh	Mdm2 MdmX PPI	tim10-1 inh	MPTP inh	TIM10 inh	Mdm2 MdmX conf	others
Cc1cc(C)c2c(=N)c3ccccc3n(CCCCCCCCn3c4ccccc4c(=N)c4c(C)cc(C)nc43)c2n1	.	.	.	9.4	.	.
CCOC(=O)c1[nH]c2ccc(Cl)cc2c1-c1ccccc1	-4.1	-13.6	11.2	6.5	-5.2	.
CC(=O)Oc1cc2c(cc1Cl)C1(CC(c3ccccc3Cl)O2)CC(C)(C)NC(=S)N1 (centres undefined)	18.3	56.2*	26.9	-1.3	14.2	11.7
c1ccc(-c2cc(NCCN3CCCCC3)c3ccccc3n2)cc1	-30.7	56.9*	0.6	0.0	-24.6	46.5*	FLuc counter=51.0*
Cc1ccc(C2CC(C(F)(F)F)n3ncc(C(N)=O)c3N2)cc1 (centres undefined)	10.2	-3.1	2.2	-2.1	-4.4	.
O=C(Nc1nc(-c2cccs2)cs1)c1ccc(Cl)s1	41.2	-23.2	1.3	4.5	16.5	.
Cc1cccc(C)c1NC(=O)COC(=O)c1cc(S(=O)(=O)Nc2ccc(Cl)cc2)ccc1O	11.5	-3.5	4.9	0.5	3.1	.
O=C(c1ccc(Cl)c(Cl)c1)N1CCC(=O)N(C(COCc2cccc(Cl)c2)Cc2ccccc2)CC1 (centres undefined)	12.4	54.2*	37.9	0.9	11.1	24.1
CCc1nc2ccc(C(=O)N(C)CCN(C)C)cn2c1N(CC)C(=O)NCCc1ccccc1	.	.	.	0.4	.	.
CCC(=O)OCC(=O)c1c(N)n(Cc2ccccc2)c(=O)n(C)c1=O	13.2	2.0	7.1	-0.3	-1.0	.
COC(=O)c1ccc2[nH]c3c(c2c1)CC(C)CC3 (centres undefined)	39.7	1.6	23.8	0.5	19.3	.
COc1ccc(CN(C)C(=O)/C=C/[C@H]2O[C@@H](n3cnc4c(N)ncnc43)[C@H](O)[C@@H]2O)cc1OC	.	.	.	-0.9	.	.
CN1CCC(N(C)S(=O)(=O)c2ccc(NC(=O)COc3ccc(Br)cc3Cl)cc2)CC1	12.7	62.8*	25.4	2.4	14.9	55.7*	FLuc counter=72.3*
O=c1[nH]cnc2c1nnn2C1OC(CO)C(O)C1O (centres undefined)	.	.	.	-2.3	.	.
CC1(C(=O)NS(=O)(=O)c2cccs2)CCN1C(=O)c1ccccc1 (centres undefined)	.	.	.	0.0	.	.
O=[N+]([O-])c1ccc(-c2nc(C(Cl)Cl)c3ccccc3n2)cc1	23.6	99.0*	24.8	1.4	16.3	100.1*	FLuc counter=51.5*
Cc1ccc(S(=O)(=O)N2CCN(C(=O)c3ccc(N4CCC(C)CC4)c([N+](=O)[O-])c3)CC2)cc1	.	.	.	-2.4	.	.
CCc1nc2ccc(C(=O)N3CCN(c4ccccc4)CC3)cn2c1N(C)CCCc1ccccc1	.	.	.	-1.5	.	.
O=C1c2ccccc2C(c2nnnn2Cc2ccccc2)N1CCCN1CCOCC1 (centres undefined)	.	.	.	-1.6	.	.
CCOC(=O)N1CCN(C(=O)c2ccc3c(=O)n(-c4ccc(OC)cc4)c(=S)[nH]c3c2)CC1	-16.5	68.6*	-7.4	-0.7	-39.6	12.1
CC1=CC(C)(C)Nc2ccc(Cc3ccc4c(c3)C(C)=CC(C)(C)N4)cc21	17.1	49.7	25.1	3.0	0.9	.
O=C(c1cccc(S(=O)(=O)NCc2ccccc2)c1)N1CCN(c2cccc(C(F)(F)F)c2)CC1	-1.4	62.3*	-2.9	-0.6	-5.6	70.0*	FLuc counter=55.5*
COC(=O)Cn1c(=O)c(C(=O)CCl)c(N)n(Cc2ccccc2)c1=O	-2.7	74.6*	6.8	1.9	-14.5	48.5*	FLuc counter=69.6*
Cc1cccn2c(=O)c3cc(C(=O)NCCc4ccccc4)c(=N)n(Cc4ccco4)c3nc12	3.5	100.5*	-8.8	-1.3	10.1	92.2*	FLuc counter=14.4
COc1ccc(S(=O)(=O)N2c3ccc(F)cc3CCC2C)cc1 (centres undefined)	26.8	59.1*	26.4	4.7	4.8	63.3*	FLuc counter=97.1*
SMILES	tim23-1 inh	Mdm2 MdmX PPI	tim10-1 inh	MPTP inh	TIM10 inh	Mdm2 MdmX conf	others
O=C(NCc1ccccc1)C(c1cc2ccccc2o1)n1c(=O)c(-c2ccco2)nc2ccccc21 (centres undefined)	.	.	.	0.3	.	.
c1ccc2c(Nc3ccc4c(c3)OCCO4)c3c(nc2c1)CCCC3	5.5	70.1*	14.9	12.8	5.9	58.8*	FLuc counter=85.0*
COc1cccc(CNc2ncnc3ccc(-c4c(C)noc4C)cc23)c1	1.7	85.1*	-24.3	43.2	4.6	72.8*	FLuc counter=31.0
CSc1ccc(Cn2c(C)c(C(=O)NCc3ccc4c(c3)OCCO4)sc2=O)cc1	.	.	.	-0.9	.	.
COc1ccc(OC)c(NC(=O)c2cc3c(Cl)nc4ccccc4c3s2)c1	-1.6	52.8*	-8.4	2.3	-5.6	19.8
CCOc1ccc(C(NC(=O)CC)c2c(O)ccc3ccccc23)cc1 (centres undefined)	18.7	30.1	26.1	0.9	9.2	.
COC(=O)[C@@H]1CC[C@H](C)[C@@H](c2ccc(C)cc2)N1C(=O)c1ccc(/C=N/O[C@@H](C)CN2CCCCc3nc(C)c(C)cc32)cc1	-13.4	89.2*	31.5	.	-15.3	25.3
CCCc1nc2oc3c(Cl)ncnc3c2c2c1CCCC2	43.1	100.3*	21.9	8.6	33.0	12.3
Cc1ccccc1NC(=S)N/N=C1\CC(C)(C)Oc2ccc(O)cc21	3.9	51.0*	12.8	-1.3	23.1	5.8
Cc1cc(N/N=C/c2ccccc2[N+](=O)[O-])nc(-n2nc(C)cc2C)n1	6.0	53.3*	12.9	2.3	-27.5	36.6	FLuc counter=43.2*
CCOC(=O)Oc1ccc(/C=C2\N=C(C)OC2=O)cc1	33.8	0.6	36.5	0.2	2.7	.
CC(=O)NC(=S)Nc1ccc(NC(=S)NC(=O)/C=C/c2ccco2)cc1	9.4	73.5*	4.6	3.7	6.1	64.8*	FLuc counter=35.0
C=CCn1c(CNc2ccc(C)cc2)nnc1SCC(=O)N/N=C/c1ccc(O)cc1O	-22.4	57.1*	-3.1	0.9	-3.8	56.4*	FLuc counter=35.6
CC(CC(=O)O)CC(=O)Nc1cc([N+](=O)[O-])ccc1O (centres undefined)	-7.0	-3.1	-6.9	-1.1	12.6	.
Nc1ccc(C(=O)N/N=C/c2cn(Cc3ccccc3)c3ccccc23)cc1	11.9	14.0	-2.1	-0.1	-2.3	.
CCc1ccc(-c2cc(C)no2)cc1S(=O)(=O)N1CCN(c2ccccc2)CC1	16.2	59.5*	21.1	-1.9	-2.8	43.1*	FLuc counter=46.6*
COC(=O)[C@@]12CCCCN1[C@H](c1ccc(-c3ccc(F)cc3)cc1)[C@H]1C(=O)N(C)C(=O)[C@H]12	30.6	63.6*	8.2	-2.0	11.7	46.2*	FLuc counter=48.4*
CN(N=Nc1ccc([N+](=O)[O-])cc1)c1ccccc1	-26.5	-127.2	22.9	0.7	3.6	.
Cc1cccc(-c2noc(-c3ccc4c(c3)OCO4)n2)c1	8.7	-93.4	13.8	-0.5	17.4	.
O=C(c1ccc(Cl)cc1)C1C2C(=O)N(c3ccccc3)C(=O)C2C2CCCN21 (centres undefined)	.	.	.	-1.0	.	.

Screens deposited in PubChem BioAssay by Sanford-Burnham Center for Chemical Genomics.
